Assay results published in ChEMBL document CHEMBL1961873, “Compounds: GSK PKIS; Assays: Nanosyn kinase panel” (2012).

Legend:
[1] = target: MAP/microtubule affinity-regulating kinase 3 (Homo sapiens) (UniProt P27448); details: at 1 µM;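 also: reported values are averaged percent inhibition of MARK3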
[2] = target: T1, MAP/microtubule affinity-regulating kinase 4 (Homo sapiens) (UniProt Q96L34); details: at 0.1 µM
T1 sequence (whole entry): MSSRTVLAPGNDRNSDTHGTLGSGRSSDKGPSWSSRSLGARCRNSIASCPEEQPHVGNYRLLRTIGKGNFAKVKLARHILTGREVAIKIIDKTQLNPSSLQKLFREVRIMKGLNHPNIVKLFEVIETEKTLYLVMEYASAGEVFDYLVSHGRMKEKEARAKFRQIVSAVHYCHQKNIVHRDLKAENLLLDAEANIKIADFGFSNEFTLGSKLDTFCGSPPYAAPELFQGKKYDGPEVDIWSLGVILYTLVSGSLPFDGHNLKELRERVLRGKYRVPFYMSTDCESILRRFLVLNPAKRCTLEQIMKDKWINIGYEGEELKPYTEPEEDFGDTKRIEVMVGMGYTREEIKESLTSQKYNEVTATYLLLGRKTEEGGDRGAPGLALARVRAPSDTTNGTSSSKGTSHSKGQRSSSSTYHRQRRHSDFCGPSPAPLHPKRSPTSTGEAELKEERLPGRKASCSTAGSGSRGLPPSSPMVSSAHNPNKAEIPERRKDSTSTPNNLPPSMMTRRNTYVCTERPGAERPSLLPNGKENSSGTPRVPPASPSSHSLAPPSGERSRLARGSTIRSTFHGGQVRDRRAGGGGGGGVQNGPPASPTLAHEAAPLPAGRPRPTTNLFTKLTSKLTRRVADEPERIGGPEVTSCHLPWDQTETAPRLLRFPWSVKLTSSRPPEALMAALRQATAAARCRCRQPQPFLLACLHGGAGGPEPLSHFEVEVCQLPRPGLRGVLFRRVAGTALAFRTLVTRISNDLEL

[3] = target: T1, MAP/microtubule affinity-regulating kinase 4 (Homo sapiens); details: at 1 µM
[4] = target: Maternal embryonic leucine zipper kinase (Homo sapiens) (UniProt Q14680); details: at 0.1 µM
Maternal embryonic leucine zipper kinase (Homo sapiens), sequence (Q14680 whole entry, looked up): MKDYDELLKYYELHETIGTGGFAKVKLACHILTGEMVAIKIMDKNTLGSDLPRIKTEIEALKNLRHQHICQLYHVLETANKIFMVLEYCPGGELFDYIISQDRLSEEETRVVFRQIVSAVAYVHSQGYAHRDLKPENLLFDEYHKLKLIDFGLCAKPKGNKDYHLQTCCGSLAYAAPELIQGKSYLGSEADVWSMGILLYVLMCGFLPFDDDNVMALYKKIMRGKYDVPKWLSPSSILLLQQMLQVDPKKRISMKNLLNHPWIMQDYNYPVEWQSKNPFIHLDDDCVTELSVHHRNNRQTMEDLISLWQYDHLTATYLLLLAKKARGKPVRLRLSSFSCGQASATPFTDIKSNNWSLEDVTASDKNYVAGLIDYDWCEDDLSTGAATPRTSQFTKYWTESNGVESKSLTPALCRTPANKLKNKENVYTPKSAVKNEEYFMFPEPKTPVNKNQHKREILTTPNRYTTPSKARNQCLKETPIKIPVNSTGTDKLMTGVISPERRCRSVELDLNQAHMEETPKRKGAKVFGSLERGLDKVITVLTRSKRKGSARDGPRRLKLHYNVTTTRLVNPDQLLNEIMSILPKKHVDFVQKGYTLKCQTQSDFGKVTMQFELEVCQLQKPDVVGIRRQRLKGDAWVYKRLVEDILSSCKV

[5] = target: Maternal embryonic leucine zipper kinase (Homo sapiens) (UniProt Q14680); details: at 1 µM
[6] = target: MAP kinase-interacting serine/threonine-protein kinase 1 (Homo sapiens) (UniProt Q9BUB5); details: at 0.1 µM
MAP kinase-interacting serine/threonine-protein kinase 1 (Homo sapiens), sequence (Q9BUB5 whole entry, looked up): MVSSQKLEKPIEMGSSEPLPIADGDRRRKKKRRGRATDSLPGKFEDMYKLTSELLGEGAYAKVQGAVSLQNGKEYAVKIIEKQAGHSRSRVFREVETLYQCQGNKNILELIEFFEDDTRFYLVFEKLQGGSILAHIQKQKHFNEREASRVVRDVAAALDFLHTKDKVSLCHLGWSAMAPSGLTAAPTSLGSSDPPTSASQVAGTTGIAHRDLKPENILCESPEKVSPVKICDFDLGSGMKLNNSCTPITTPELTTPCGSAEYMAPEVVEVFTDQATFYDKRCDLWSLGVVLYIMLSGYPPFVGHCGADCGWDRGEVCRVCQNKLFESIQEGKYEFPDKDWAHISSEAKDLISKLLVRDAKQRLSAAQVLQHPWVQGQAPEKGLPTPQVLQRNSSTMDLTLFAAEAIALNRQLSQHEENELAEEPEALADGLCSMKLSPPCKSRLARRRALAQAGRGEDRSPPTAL

[7] = target: MAP kinase-interacting serine/threonine-protein kinase 1 (Homo sapiens) (UniProt Q9BUB5); details: at 1 µM
[8] = target: MAP kinase-interacting serine/threonine-protein kinase 2 (Homo sapiens) (UniProt Q9HBH9); details: at 0.1 µM
[9] = target: MAP kinase-interacting serine/threonine-protein kinase 2 (Homo sapiens) (UniProt Q9HBH9); details: at 1 µM
[10] = target: Serine/threonine-protein kinase MARK2 (Homo sapiens) (UniProt Q7KZI7); details: at 0.1 µM
Serine/threonine-protein kinase MARK2 (Homo sapiens), sequence (Q7KZI7 whole entry, the tested form may be a part): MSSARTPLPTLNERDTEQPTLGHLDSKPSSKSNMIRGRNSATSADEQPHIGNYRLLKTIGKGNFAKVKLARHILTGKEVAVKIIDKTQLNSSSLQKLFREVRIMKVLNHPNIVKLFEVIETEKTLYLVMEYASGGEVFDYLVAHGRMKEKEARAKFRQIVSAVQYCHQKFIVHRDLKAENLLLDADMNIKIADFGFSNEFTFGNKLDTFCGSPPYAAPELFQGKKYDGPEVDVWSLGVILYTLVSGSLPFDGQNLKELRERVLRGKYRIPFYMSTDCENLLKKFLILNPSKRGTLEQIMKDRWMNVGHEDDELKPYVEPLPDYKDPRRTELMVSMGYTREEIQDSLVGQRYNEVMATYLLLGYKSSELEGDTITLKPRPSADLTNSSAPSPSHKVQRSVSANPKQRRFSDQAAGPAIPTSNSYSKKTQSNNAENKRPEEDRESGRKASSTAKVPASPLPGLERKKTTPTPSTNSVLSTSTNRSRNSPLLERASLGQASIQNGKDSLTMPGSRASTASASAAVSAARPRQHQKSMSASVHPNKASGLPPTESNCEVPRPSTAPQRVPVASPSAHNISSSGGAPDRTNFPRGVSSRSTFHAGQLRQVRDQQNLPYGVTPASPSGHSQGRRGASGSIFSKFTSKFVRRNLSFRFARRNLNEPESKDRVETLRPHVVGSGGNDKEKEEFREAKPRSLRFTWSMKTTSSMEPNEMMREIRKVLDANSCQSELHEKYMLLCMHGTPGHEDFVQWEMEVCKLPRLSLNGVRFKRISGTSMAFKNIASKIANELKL

[11] = target: Serine/threonine-protein kinase MARK2 (Homo sapiens) (UniProt Q7KZI7); details: at 1 µM
[12] = target: PAS domain-containing serine/threonine-protein kinase (Homo sapiens) (UniProt Q96RG2); details: at 0.1 µM
PAS domain-containing serine/threonine-protein kinase (Homo sapiens), sequence (Q96RG2 whole entry, the tested form may be a part, canonical isoform): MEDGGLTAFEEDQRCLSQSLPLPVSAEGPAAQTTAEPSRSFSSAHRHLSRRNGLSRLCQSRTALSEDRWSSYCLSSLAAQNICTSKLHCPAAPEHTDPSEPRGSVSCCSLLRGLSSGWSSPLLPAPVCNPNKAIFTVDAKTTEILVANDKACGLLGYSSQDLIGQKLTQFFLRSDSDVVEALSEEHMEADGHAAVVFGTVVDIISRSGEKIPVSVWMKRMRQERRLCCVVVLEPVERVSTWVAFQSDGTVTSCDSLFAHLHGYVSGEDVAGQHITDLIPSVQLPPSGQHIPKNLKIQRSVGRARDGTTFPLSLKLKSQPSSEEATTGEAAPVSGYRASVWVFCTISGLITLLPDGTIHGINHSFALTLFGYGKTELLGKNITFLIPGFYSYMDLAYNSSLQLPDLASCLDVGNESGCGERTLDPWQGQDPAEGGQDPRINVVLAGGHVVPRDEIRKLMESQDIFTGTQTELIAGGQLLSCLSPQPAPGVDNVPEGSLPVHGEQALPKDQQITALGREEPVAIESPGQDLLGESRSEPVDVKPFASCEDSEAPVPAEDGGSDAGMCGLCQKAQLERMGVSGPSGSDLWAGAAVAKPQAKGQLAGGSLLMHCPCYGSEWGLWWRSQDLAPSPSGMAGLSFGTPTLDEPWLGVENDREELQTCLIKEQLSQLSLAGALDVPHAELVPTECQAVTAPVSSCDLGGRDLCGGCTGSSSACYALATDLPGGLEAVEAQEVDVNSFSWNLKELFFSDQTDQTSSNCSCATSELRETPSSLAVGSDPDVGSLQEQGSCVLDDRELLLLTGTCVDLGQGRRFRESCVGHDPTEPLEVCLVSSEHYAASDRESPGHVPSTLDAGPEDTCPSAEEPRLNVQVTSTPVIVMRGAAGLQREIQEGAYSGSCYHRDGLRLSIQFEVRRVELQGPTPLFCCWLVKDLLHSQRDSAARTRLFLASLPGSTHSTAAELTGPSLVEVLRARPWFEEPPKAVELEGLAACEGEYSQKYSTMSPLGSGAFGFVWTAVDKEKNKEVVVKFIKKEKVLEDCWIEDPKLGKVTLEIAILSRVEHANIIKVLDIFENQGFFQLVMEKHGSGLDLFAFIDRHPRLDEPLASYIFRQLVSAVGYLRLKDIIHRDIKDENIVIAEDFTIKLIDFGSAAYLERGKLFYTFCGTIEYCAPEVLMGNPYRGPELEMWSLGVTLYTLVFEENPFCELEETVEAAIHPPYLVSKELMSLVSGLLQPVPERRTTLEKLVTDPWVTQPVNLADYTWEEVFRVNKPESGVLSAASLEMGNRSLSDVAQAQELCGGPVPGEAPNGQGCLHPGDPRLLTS

[13] = target: PAS domain-containing serine/threonine-protein kinase (Homo sapiens) (UniProt Q96RG2); details: at 1 µM
[14] = target: Phosphorylase b kinase gamma catalytic chain, skeletal muscle/heart isoform (Homo sapiens) (UniProt Q16816); details: at 0.1 µM
Phosphorylase b kinase gamma catalytic chain, skeletal muscle/heart isoform (Homo sapiens), sequence (Q16816 whole entry, looked up, canonical isoform): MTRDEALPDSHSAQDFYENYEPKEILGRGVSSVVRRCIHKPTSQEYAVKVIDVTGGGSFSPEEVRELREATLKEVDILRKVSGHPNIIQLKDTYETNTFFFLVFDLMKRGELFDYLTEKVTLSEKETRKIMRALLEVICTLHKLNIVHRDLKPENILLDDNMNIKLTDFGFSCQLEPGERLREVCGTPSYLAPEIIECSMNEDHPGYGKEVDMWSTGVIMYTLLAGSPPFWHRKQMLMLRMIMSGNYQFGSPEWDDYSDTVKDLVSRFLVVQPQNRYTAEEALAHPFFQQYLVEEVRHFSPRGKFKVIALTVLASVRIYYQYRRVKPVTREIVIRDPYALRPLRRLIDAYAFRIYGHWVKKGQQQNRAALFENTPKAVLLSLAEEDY

[15] = target: Phosphorylase b kinase gamma catalytic chain, skeletal muscle/heart isoform (Homo sapiens) (UniProt Q16816); details: at 1 µM
[16] = target: T2, Phosphorylase b kinase gamma catalytic chain, liver/testis isoform (Homo sapiens) (UniProt P15735); details: at 0.1 µM
T2 sequence (whole entry): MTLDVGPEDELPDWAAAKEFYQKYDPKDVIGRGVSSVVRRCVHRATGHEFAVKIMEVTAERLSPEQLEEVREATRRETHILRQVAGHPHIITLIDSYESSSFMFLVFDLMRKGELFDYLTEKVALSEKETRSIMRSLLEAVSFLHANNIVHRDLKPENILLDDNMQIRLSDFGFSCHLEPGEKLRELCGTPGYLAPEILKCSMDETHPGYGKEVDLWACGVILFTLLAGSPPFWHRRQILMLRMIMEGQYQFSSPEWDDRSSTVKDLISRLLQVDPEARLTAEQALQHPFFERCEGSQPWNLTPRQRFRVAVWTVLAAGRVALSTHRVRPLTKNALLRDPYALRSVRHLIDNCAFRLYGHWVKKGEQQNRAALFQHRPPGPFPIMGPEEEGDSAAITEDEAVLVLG

[17] = target: T2, Phosphorylase b kinase gamma catalytic chain, liver/testis isoform (Homo sapiens); details: at 1 µM
[18] = target: Serine/threonine-protein kinase pim-1 (Homo sapiens) (UniProt P11309); details: at 0.1 µM
Serine/threonine-protein kinase pim-1 (Homo sapiens), sequence (P11309 whole entry, looked up): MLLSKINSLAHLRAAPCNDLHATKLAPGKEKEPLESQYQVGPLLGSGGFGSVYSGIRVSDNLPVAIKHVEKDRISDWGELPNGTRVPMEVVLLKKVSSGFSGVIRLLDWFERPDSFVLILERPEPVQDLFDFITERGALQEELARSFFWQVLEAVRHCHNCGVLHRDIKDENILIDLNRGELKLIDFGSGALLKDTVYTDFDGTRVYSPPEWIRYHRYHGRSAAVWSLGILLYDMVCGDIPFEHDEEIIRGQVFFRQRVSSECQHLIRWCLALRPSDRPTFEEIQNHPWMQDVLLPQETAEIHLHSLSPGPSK

[19] = target: Serine/threonine-protein kinase pim-1 (Homo sapiens) (UniProt P11309); details: at 1 µM
[20] = target: Serine/threonine-protein kinase pim-2 (Homo sapiens) (UniProt Q9P1W9); details: at 0.1 µM;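 also: reported value is the mean percent inhibition of PIM2, measured in the GSK PKIS kinase inhibitor set screen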
Serine/threonine-protein kinase pim-2 (Homo sapiens), sequence (Q9P1W9 whole entry, looked up): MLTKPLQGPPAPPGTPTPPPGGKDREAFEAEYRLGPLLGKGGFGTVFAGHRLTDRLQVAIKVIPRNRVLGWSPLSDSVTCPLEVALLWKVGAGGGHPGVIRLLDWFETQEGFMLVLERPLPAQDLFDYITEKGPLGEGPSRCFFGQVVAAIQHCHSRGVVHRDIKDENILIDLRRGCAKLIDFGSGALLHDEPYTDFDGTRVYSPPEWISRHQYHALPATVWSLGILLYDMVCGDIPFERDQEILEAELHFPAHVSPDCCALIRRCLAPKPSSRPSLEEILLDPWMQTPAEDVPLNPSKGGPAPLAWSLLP

MAP/microtubule affinity-regulating kinase 3 (Homo sapiens), sequence (P27448 whole entry, looked up): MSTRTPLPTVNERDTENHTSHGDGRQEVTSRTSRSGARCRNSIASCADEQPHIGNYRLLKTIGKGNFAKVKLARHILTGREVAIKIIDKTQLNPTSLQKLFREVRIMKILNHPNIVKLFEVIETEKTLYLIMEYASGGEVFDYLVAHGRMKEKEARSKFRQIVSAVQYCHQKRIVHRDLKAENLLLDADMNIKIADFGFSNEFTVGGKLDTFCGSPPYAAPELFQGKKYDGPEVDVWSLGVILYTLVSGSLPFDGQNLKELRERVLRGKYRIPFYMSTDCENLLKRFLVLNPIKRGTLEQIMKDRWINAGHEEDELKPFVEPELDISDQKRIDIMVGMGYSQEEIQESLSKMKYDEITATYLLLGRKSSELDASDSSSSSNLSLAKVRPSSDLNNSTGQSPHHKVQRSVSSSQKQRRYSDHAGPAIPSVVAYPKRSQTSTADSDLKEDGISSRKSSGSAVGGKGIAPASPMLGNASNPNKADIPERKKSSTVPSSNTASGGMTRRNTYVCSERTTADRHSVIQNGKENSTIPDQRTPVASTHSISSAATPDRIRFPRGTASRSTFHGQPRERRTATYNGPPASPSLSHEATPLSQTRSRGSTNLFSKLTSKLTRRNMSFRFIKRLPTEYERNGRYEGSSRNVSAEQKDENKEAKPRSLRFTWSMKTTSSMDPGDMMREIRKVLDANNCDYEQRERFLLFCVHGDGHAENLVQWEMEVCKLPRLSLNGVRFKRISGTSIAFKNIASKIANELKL

| SMILES | inhibition [1] | inhibition [2] | inhibition [3] | inhibition [4] | inhibition [5] | inhibition [6] | inhibition [7] | inhibition [8] | inhibition [9] | inhibition [10] | inhibition [11] | inhibition [12] | inhibition [13] | inhibition [14] | inhibition [15] | inhibition [16] | inhibition [17] | inhibition [18] | inhibition [19] | inhibition [20] |
| --- | --- | --- | --- | --- | --- | --- | --- | --- | --- | --- | --- | --- | --- | --- | --- | --- | --- | --- | --- | --- |
| CN1CCC(C(=O)Nc2n[nH]c3nnc(-c4ccccc4)cc23)CC1 | 4.62% | 2.21% | 3.02% | 3.21% | 5.92% | 6.32% | 13.6% | 2.9% | 8.1% | 1.18% | 0.72% | 0.17% | 0.71% | 5.33% | 11.3% | 6.18% | 9.48% | 1.63% | 3.41% | 0.6% |
| COc1ccc(-c2nn3ncccc3c2-c2ccnc(Nc3ccc(Cl)c(C(F)(F)F)c3)n2)cc1 | 6.57% | 0.48% | 0.08% | 0.2% | 4.8% | -1.04% | 5.69% | 1.9% | 2.43% | -0.27% | -0.83% | 0.24% | 2.12% | 3.41% | 5.53% | 2.13% | 5.41% | 0.1% | 0.37% | 0.12% |
| CS(=O)(=O)CCNCc1ccc(-c2ccc3ncnc(Nc4ccc(OCc5ccccc5)c(Cl)c4)c3c2)o1 | 1.81% | 0.94% | 1.91% | 2.31% | 3.16% | 2.34% | 6.26% | 1.96% | 9.71% | 0.91% | 3.76% | 0.71% | 0.11% | 1.63% | 6.13% | -1.65% | -2.44% | 0.36% | 1.78% | -0.34% |
| COc1cccc(-n2ncc3c(N/N=C/c4cccc(F)c4)ncnc32)c1 | -1.64% | 1.82% | 5.56% | 4.24% | 11% | 2.81% | 11.8% | 1.92% | 6.42% | 0.05% | 2.5% | -0.33% | -1.6% | 5.06% | 9% | 2.06% | 1.7% | -0.24% | 0.52% | -3.26% |
| Nc1nc(-c2ccccn2)c(-c2ccc3ncccc3n2)s1 | 8.13% | 0.3% | 2.26% | 3.67% | 7.64% | 2.16% | 5.61% | 1% | 5.53% | -3.64% | 1.77% | -0.2% | -0.49% | 0.58% | 4.27% | 4.79% | 5.31% | 0.81% | 2.21% | -0.67% |
| Nc1ncnc2occ(-c3ccc(NC(=O)Nc4cccc(C(F)(F)F)c4)cc3)c12 | 5.23% | 2.8% | 4.23% | 3.16% |  | 11.2% | 38.7% | 9.53% | 53.9% | 1.27% | 3.83% | -0.58% | 0.31% | 6.3% | 10.2% | 6.43% | 4.64% | 1.56% | 2.28% | 0.42% |
| COc1cc(C=NNc2ncnc3c2cnn3-c2ccccc2)ccc1O | 18.2% | 1.61% | 11.3% | 6.74% | 43.8% | 12.1% | 49.9% | 13.7% | 52% | -0.32% | 6.47% | 0.58% | -3.11% | 2.48% | 11.3% | 3.34% | 2% | 1.39% | 1.57% | -0.02% |
| COc1ccc(-c2ccncc2)cc1C(N)=O | 5.66% | 1.72% | 2.64% | 3.65% | 8.7% | 2.15% | 5.97% | 0.23% | 6.75% |  | 0.17% | -0.78% | -0.33% | 2.55% | 3.87% | 5.73% | 5.45% | 0.06% | 2.13% | -0.49% |
| Cc1ccc(NC(=O)c2ccnc(N3CCCC3)c2)cc1-c1ccc(C(=O)NCC2CC2)cc1 | 0.65% | 4.16% | 5.97% | 4.85% | 7.99% | 1.78% | 6.57% | -0.01% | 1.11% | 0.13% | 6.34% | -0.05% | -1.71% | 6.43% | 11% | 5.9% | 5.73% | 0.89% | 1.92% | -2.62% |
| Fc1cccc(COc2ccc(Nc3ncnc4cc(-c5ccc[nH]5)sc34)cc2Cl)c1 | -1.25% | 1.49% | 1.57% | 4.24% | 5.38% | 1% | 7.21% | 0.75% | 3.83% | -1.15% | 2.66% | -0.58% | -0.43% | 3.19% | 3.62% | 2.24% | 2.18% | -0.5% | 1.01% | -3.43% |
| Fc1cccc(COc2ccc(Nc3ncnc4sc(-c5cccs5)cc34)cc2Cl)c1 | 3.4% | 0.59% | 1.48% | 2.25% | 3.16% | 2.11% | 5.61% | 1.36% | 5.08% | 1.15% | 4.63% | 0.96% | -0.11% | 2.66% | 6.77% | -1.25% | -2.01% | 0.38% | 1.29% | 0.52% |
| O=C1NC(=O)C(N2CCc3ccccc32)=C1c1ccc(Cl)cc1 | 2.11% | 3.11% | 2.16% | 4.84% | 6.67% | 2.34% | 3.78% | 1% | 3.38% | 0.05% | 2.02% | 0.1% | -1.5% | 3.36% | 5.29% | 4.72% | 2.26% | 0.92% | 1.27% | 0.55% |
| NS(=O)(=O)c1ccc(N/N=C2\C(=O)Nc3ccc(C(=O)NCCc4c[nH]cn4)cc32)cc1 | 49.1% | 11.8% | 56.3% | 82% | 98% | 2.81% | 4.11% | 1.48% | 4.85% | 7.88% | 40.4% | 0.48% | -3.06% | 14.2% | 58.7% | 8.35% | 24% | 10.5% | 51.7% | 3.79% |
| CN(C)c1cc2c(Nc3ccc4nc(Cc5ccccc5)[nH]c4c3)ncnc2cn1 | 5% | 2.82% | 3% | 6.98% | 11.4% | 3.69% | 8.7% | 0.92% | 4.05% | 0.6% | 1.13% | 0.02% | -2.17% | 7.34% | 13.4% | 5.65% | 5.19% | 1.36% | 3.18% | -0.82% |
